The source made the active and inactive calls. The calls were made as follows: active = hit-call score of the fitted dose curve at least 0.9, where 1 is the maximum; inactive = score below 0.9.
Key:
Details in all cases: mRNA level, 48 h; actives raise or lower the signal
[1] = read-out: Cyclin D1 (CCND1), CCND1 (gene 595); assay: LTEA_HepaRG_CCND1: Life Technologies and Expression Analysis (LTEA) Assay for Cyclin D1 (CCND1) using HepaRG (AID 2283451)
Method in brief: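 HepaRG plated 48 h, medium switched to serum-free induction medium, chemicals added in duplicate (top 100 uM, half-log steps, 0.5% DMSO) for 48 h, cells lysed, RNA measured by TaqMan qRT-PCR.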

[2] = read-out: flavin-containing dimethylaniline monooxygenases 3 (FMO3), FMO3 (gene 2328); assay: LTEA_HepaRG_FMO3: Life Technologies and Expression Analysis (LTEA) Assay for flavin-containing dimethylaniline monooxygenases 3 (FMO3) using HepaRG (AID 2283453);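 as to AC50: FMO3 transcript by TaqMan qRT-PCR normalized to ACTB GAPDH and POLR2A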
Method in brief: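 HepaRG, 48 h exposure, 8-pt half-log series from 100 uM, 0.5% DMSO vehicle, duplicates; FMO3 transcript by Fluidigm TaqMan qRT-PCR, housekeeping-normalized; gain/loss fit vs DMSO.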

[3] = read-out: Cytochrome P450 (CYP1A1), CYP1A1 (gene 1543); assay: LTEA_HepaRG_CYP1A1: Life Technologies and Expression Analysis (LTEA) Assay for Cytochrome P450 (CYP1A1) using HepaRG (AID 2283454)
Method in brief: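 HepaRG, 48 h post-plating switched to serum-free induction medium; 8-pt conc-response (top 100 uM, half-log, 0.5% DMSO), duplicates, 48 h. Lysis in RLT, TaqMan qRT-PCR for CYP1A1; gain or loss vs DMSO.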

[4] = read-out: CFLAR gene, CFLAR (gene 8837); assay: LTEA_HepaRG_CFLAR: Life Technologies and Expression Analysis (LTEA) Assay for CFLAR gene using HepaRG (AID 2283455)
Method in brief: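 HepaRG, 48 h exposure, 8-pt conc-response (100 uM top, half-log), 0.5% DMSO vehicle, duplicates. CFLAR expression by qRT-PCR; ACTB/GAPDH/POLR2A normalization; gain or loss fit vs DMSO baseline.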

[5] = read-out: Forkhead box O1 (FOXO1), FOXO1 (gene 2308); assay: LTEA_HepaRG_FOXO1: Life Technologies and Expression Analysis (LTEA) Assay for Forkhead box O1 (FOXO1) using HepaRG (AID 2283456)
Method in brief: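 Readout is FOXO1 transcript level by multiplexed qRT-PCR against three housekeeping genes, curve-fitted in both directions relative to 0.5% DMSO vehicle. Human HepaRG cultures received chemicals for 48 h, up to 100 uM in half-log steps.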

[6] = read-out: growth arrest and DNA damage 45 (GADD45A), GADD45A (gene 1647); assay: LTEA_HepaRG_GADD45A: Life Technologies and Expression Analysis (LTEA) Assay for growth arrest and DNA damage 45 (GADD45A) using HepaRG (AID 2283458)
Method in brief: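 Differentiated HepaRG cells were exposed in duplicate for 48 h in serum-free induction medium to 8-point half-log concentrations up to 100 uM in 0.5% DMSO. GADD45A mRNA was measured by TaqMan qRT-PCR, normalized to ACTB, GAPDH and POLR2A, with bidirectional fitting versus DMSO.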

[7] = read-out: Forkhead box O3 (FOXO3), FOXO3 (gene 2309); assay: LTEA_HepaRG_FOXO3: Life Technologies and Expression Analysis (LTEA) Assay for Forkhead box O3 (FOXO3) using HepaRG (AID 2283459)
Method in brief: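 HepaRG, 48 h post-dose; 8 conc., half-log from 100 uM, 0.5% DMSO, duplicates; serum-free induction medium. Readout: FOXO3 mRNA, TaqMan qRT-PCR, housekeeping-normalized. Bidirectional curve fit vs DMSO baseline.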

[8] = read-out: ABC Transporter (ABCB1), ABCB1 (gene 5243); assay: LTEA_HepaRG_ABCB1: Life Technologies and Expression Analysis (LTEA) Assay for ABC Transporter (ABCB1) using HepaRG (AID 2283460)
Method in brief: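 Expression of ABCB1 was quantified by qRT-PCR against three housekeeping genes after human HepaRG cultures received test chemicals for 48 hours. Concentrations spanned eight half-log steps topping at 100 uM in 0.5% DMSO; gain or loss of signal was fitted relative to vehicle.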

[9] = read-out: growth arrest and DNA damage 45 (GADD45B), GADD45B (gene 4616); assay: LTEA_HepaRG_GADD45B: Life Technologies and Expression Analysis (LTEA) Assay for growth arrest and DNA damage 45 (GADD45B) using HepaRG (AID 2283461)
Method in brief: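 HepaRG, ~100,000 cells/well, 48 h plating; serum-free induction medium; cpd 100 uM top, half-log x8, 0.5% DMSO, duplicate, 48 h; lysis in RLT, RNA isolation, qRT-PCR; norm ACTB/GAPDH/POLR2A; bidirectional fit vs DMSO.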

[10] = read-out: ABC Transporter (ABCC3), ABCC3 (gene 8714); assay: LTEA_HepaRG_ABCC3: Life Technologies and Expression Analysis (LTEA) Assay for ABC Transporter (ABCC3) using HepaRG (AID 2283462)
Method in brief: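 Human HepaRG, 48 h dosing, 8-pt half-log series from 100 uM, 0.5% DMSO vehicle, duplicates. ABCC3 mRNA by TaqMan qRT-PCR, housekeeping-normalized; bidirectional curve fit vs DMSO.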

[11] = read-out: ABC Transporter (ABCB11), ABCB11 (gene 8647); assay: LTEA_HepaRG_ABCB11: Life Technologies and Expression Analysis (LTEA) Assay for ABC Transporter (ABCB11) using HepaRG (AID 2283463)
Method in brief: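 ABCB11 transcript levels are read by Fluidigm TaqMan qRT-PCR after 48 h chemical treatment of human HepaRG cells. Concentrations span 100 uM downward in half-log steps with 0.5% DMSO; gain or loss is fitted against DMSO controls.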

[12] = read-out: ABC Transporter (ABCC2), ABCC2 (gene 1244); assay: LTEA_HepaRG_ABCC2: Life Technologies and Expression Analysis (LTEA) Assay for ABC Transporter (ABCC2) using HepaRG (AID 2283464)
Method in brief: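 HepaRG, 48 h post-plating; serum-free induction medium; cpd 8-pt, 100 uM top, half-log, 0.5% DMSO, duplicate, 48 h. Readout: ABCC2 mRNA by qRT-PCR, norm. ACTB/GAPDH/POLR2A. Bidirectional fit vs DMSO baseline.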

[13] = read-out: Broad substrate specificity ATP-binding cassette transporter ABCG2 (Homo sapiens) (UniProt Q9UNQ0); assay: LTEA_HepaRG_ABCG2: Life Technologies and Expression Analysis (LTEA) Assay for ABC Transporter (ABCG2) using HepaRG (AID 2283465)
Method in brief: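 Read-out is ABCG2 mRNA induction or loss quantified by qRT-PCR after 48 h chemical treatment of human HepaRG cells, normalized to three housekeeping genes. Concentrations reached 100 uM top in half-log steps; fitting was bidirectional against 0.5% DMSO.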

[14] = read-out: ATP-citrate lyase (ACLY), ACLY (gene 47); assay: LTEA_HepaRG_ACLY: Life Technologies and Expression Analysis (LTEA) Assay for ATP-citrate lyase (ACLY) using HepaRG (AID 2283466)
Method in brief: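 HepaRG, 48 h exposure, 8-pt half-log dilutions (top 100 uM), 0.5% DMSO. Readout: ACLY mRNA, TaqMan qRT-PCR, housekeeping-normalized (ACTB/GAPDH/POLR2A). Bidirectional curve fit vs DMSO.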

[15] = read-out: Peroxisomal acyl-coenzyme A oxidase 1 (ACOX1) gene, ACOX1 (gene 51); assay: LTEA_HepaRG_ACOX1: Life Technologies and Expression Analysis (LTEA) Assay for Peroxisomal acyl-coenzyme A oxidase 1 (ACOX1) gene using HepaRG (AID 2283467)
Method in brief: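 Measured by qRT-PCR against three housekeeping genes: ACOX1 transcript change in human HepaRG cells after 48 h dosing. Concentrations ran up to 100 uM in half-log steps. Curves were fitted bidirectionally relative to 0.5% DMSO.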

[16] = read-out: Alkaline Phosphatase, Placental (ALPP) gene, ALPP (gene 250); assay: LTEA_HepaRG_ALPP: Life Technologies and Expression Analysis (LTEA) Assay for Alkaline Phosphatase, Placental (ALPP) gene using HepaRG (AID 2283468)
Method in brief: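 HepaRG, 48 h plating then 48 h dosing, serum-free induction medium, 0.5% DMSO. 8 conc, half-log, max 100 uM, duplicates. Endpoint: ALPP transcript by qRT-PCR, housekeeping-normalized; gain or loss fitted vs DMSO.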

[17] = read-out: Bcl-2 (BAD) gene, BAD (gene 572); assay: LTEA_HepaRG_BAD: Life Technologies and Expression Analysis (LTEA) Assay for Bcl-2 (BAD) gene using HepaRG (AID 2283469)
Method in brief: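 BAD transcript change, measured by qRT-PCR against three housekeeping genes and fitted in both directions relative to 0.5% DMSO, after 48 h chemical treatment of human HepaRG liver cells at concentrations up to 100 uM.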

[18] = read-out: Bcl-2 (BAX) gene, BAX (gene 581); assay: LTEA_HepaRG_BAX: Life Technologies and Expression Analysis (LTEA) Assay for Bcl-2 (BAX) gene using HepaRG (AID 2283470)
Method in brief: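 Differentiated human HepaRG cells, plated 48 h then switched to serum-free induction medium, were exposed 48 h to 8 half-log concentrations up to 100 uM in 0.5% DMSO; BAX mRNA measured by qRT-PCR, normalized to ACTB, GAPDH, POLR2A.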

Chain of Broad substrate specificity ATP-binding cassette transporter ABCG2 (Homo sapiens) (Q9UNQ0 whole entry, looked up): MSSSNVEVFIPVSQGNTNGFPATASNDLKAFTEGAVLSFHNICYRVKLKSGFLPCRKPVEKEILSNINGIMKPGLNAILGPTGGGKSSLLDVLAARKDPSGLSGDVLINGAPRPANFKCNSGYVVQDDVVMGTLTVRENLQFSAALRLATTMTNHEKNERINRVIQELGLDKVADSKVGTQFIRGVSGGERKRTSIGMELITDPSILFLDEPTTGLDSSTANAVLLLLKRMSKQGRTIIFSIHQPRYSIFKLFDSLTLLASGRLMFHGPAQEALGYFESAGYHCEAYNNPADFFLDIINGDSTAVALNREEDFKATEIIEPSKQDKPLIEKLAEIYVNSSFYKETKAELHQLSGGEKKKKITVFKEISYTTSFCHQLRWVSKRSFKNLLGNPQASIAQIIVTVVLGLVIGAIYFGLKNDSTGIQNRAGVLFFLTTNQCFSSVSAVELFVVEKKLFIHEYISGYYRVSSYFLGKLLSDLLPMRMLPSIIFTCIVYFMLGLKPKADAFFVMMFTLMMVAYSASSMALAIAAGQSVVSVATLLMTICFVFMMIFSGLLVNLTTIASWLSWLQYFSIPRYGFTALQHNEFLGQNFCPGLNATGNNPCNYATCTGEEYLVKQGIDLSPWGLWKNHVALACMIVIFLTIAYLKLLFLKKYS

Structure (SMILES): O=C(O)c1c(Cl)ccc2cc(Cl)cnc12
- outcome [1]: inactive
- outcome [2]: inactive
- outcome [3]: inactive
- outcome [4]: inactive
- outcome [5]: inactive
- AC50 [6]: 0.00381 µM (active)
- outcome [7]: inactive
- outcome [8]: inactive
- outcome [9]: inactive
- outcome [10]: inactive
- outcome [11]: inactive
- outcome [12]: inactive
- outcome [13]: inactive
- outcome [14]: inactive
- outcome [15]: inactive
- outcome [16]: inactive
- outcome [17]: inactive
- outcome [18]: inactive

Structure (SMILES): CCNC(=O)NC(=O)C(C#N)=NOC
- outcome [1]: inactive
- outcome [2]: inactive
- AC50 [3]: 50 µM (active)
- outcome [4]: inactive
- outcome [5]: inactive
- outcome [7]: inactive
- outcome [8]: inactive
- outcome [9]: inactive
- AC50 [10]: 0.791 µM (active)
- outcome [11]: inactive
- outcome [12]: inactive
- outcome [13]: inactive
- outcome [14]: inactive
- outcome [15]: inactive
- outcome [16]: inactive
- outcome [17]: inactive
- outcome [18]: inactive

Structure (SMILES): CCOC(=O)C(C)OC(=O)c1cc(Oc2ccc(C(F)(F)F)cc2Cl)ccc1[N+](=O)[O-] (centres undefined)
- outcome [1]: inactive
- outcome [2]: inactive
- AC50 [3]: 50 µM (active)
- outcome [4]: inactive
- outcome [5]: inactive
- AC50 [6]: 50 µM (active)
- outcome [7]: inactive
- outcome [8]: inactive
- AC50 [9]: 32.2 µM (active)
- outcome [11]: inactive
- AC50 [12]: 21.9 µM (active)
- AC50 [13]: 19.2 µM (active)
- AC50 [14]: 50 µM (active)
- AC50 [15]: 2.11 µM (active)
- outcome [16]: inactive
- outcome [17]: inactive
- outcome [18]: inactive

Structure (SMILES): Clc1nc(Cl)nc(Nc2ccccc2Cl)n1
- outcome [1]: inactive
- outcome [2]: inactive
- AC50 [3]: 25.5 µM (active)
- outcome [4]: inactive
- outcome [5]: inactive
- outcome [8]: inactive
- outcome [9]: inactive
- outcome [10]: inactive
- outcome [11]: inactive
- outcome [12]: inactive
- outcome [13]: inactive
- outcome [14]: inactive
- outcome [15]: inactive
- outcome [16]: inactive
- outcome [17]: inactive
- outcome [18]: inactive

Structure (SMILES): CCN(CC)C(=O)C(C)Oc1cccc2ccccc12 (centres undefined)
- outcome [1]: inactive
- AC50 [2]: 82.9 µM (active)
- AC50 [3]: 36.9 µM (active)
- outcome [4]: inactive
- outcome [5]: inactive
- outcome [8]: inactive
- outcome [9]: inactive
- outcome [10]: inactive
- AC50 [11]: 50 µM (active)
- outcome [12]: inactive
- AC50 [13]: 50 µM (active)
- outcome [14]: inactive
- AC50 [15]: 69.8 µM (active)
- AC50 [16]: 84.3 µM (active)
- outcome [17]: inactive
- outcome [18]: inactive

Structure (SMILES): Nc1cnn(-c2ccccc2)c(=O)c1Cl
- outcome [1]: inactive
- outcome [2]: inactive
- AC50 [3]: 71.7 µM (active)
- outcome [4]: inactive
- outcome [5]: inactive
- outcome [6]: inactive
- outcome [8]: inactive
- outcome [9]: inactive
- outcome [10]: inactive
- outcome [11]: inactive
- outcome [12]: inactive
- outcome [13]: inactive
- outcome [14]: inactive
- outcome [15]: inactive
- outcome [16]: inactive
- outcome [17]: inactive
- outcome [18]: inactive

Structure (SMILES): CCN(CC)c1nc(C)cc(OP(=S)(OC)OC)n1
- outcome [1]: inactive
- outcome [2]: inactive
- AC50 [3]: 31.1 µM (active)
- outcome [4]: inactive
- outcome [5]: inactive
- outcome [8]: inactive
- outcome [9]: inactive
- outcome [10]: inactive
- outcome [11]: inactive
- AC50 [12]: 19.9 µM (active)
- outcome [13]: inactive
- outcome [14]: inactive
- outcome [15]: inactive
- outcome [16]: inactive
- outcome [17]: inactive
- outcome [18]: inactive

Structure (SMILES): CCCC(=NOCC)C1=C(O)CC(CC(C)SCC)CC1=O (centres undefined)
- outcome [1]: inactive
- outcome [2]: inactive
- AC50 [3]: 73.9 µM (active)
- outcome [4]: inactive
- outcome [5]: inactive
- outcome [7]: inactive
- outcome [8]: inactive
- outcome [9]: inactive
- outcome [10]: inactive
- outcome [11]: inactive
- outcome [12]: inactive
- outcome [13]: inactive
- outcome [14]: inactive
- outcome [15]: inactive
- outcome [16]: inactive
- outcome [17]: inactive
- outcome [18]: inactive
